Only some compounds are listed: those with a hit (about 21% of all), similar ones and a draw of the others.
CYP2C9 act: increases human cytochrome P450 2C9 activity; P11712; recombinant CYP2C9, luciferin-H conversion, luminescence; hits give high values; factor 1 = untreated enzyme, 0 = blocked; activation factor at 5 µM; 96,000 tested, 1.4% active; AID 1024;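 active = activation factor of 2 or more for CYP2C9 at a 5 µM dose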;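 also: 0 = sulfaphenazole-blocked wells and 1 = vehicle-only wells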
Target sequence (P11712 whole entry, looked up): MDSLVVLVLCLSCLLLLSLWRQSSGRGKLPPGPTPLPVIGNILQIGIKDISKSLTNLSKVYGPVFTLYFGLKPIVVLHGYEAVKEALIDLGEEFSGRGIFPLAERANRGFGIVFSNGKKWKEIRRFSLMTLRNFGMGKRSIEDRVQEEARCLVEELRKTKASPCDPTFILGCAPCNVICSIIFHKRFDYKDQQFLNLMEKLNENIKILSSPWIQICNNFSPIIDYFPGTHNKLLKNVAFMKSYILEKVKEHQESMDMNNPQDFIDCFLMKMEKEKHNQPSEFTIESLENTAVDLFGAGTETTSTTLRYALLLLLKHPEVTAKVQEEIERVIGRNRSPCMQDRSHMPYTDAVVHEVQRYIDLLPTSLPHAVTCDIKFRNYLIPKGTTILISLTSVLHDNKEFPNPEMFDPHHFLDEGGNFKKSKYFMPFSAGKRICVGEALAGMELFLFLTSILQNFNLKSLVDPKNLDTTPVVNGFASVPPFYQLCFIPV
MRP-1 activ: activates MRP-1; H69AR cells + doxorubicin, viability rescue, CellTiter-Glo; viability increase, % at 10 µM; 140,000 tested, 0.61% active; AID 799;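 active = viability gain under doxorubicin at or above a set limit, the compound median plus 3 SD, cut at about 4.7% in these data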;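 also: MRP-1 overexpressing cells given doxorubicin 25 µM after compound pretreatment; 18-22 h compound pretreatment then 72 h with doxorubicin before readout; 0% = doxorubicin-only wells and 100% = vehicle-treated cells without doxorubicin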
CYP2C9 inhib: human CYP2C9 inhibition; P11712; CYP2C9 Supersomes, luciferin-H conversion, luminescence; inhibition, % at 5 µM; 96,000 tested, 20% active; AID 777;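 active = blocking of liver enzyme CYP2C9 beyond about 50% at 5 µM, limit read from the data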
CYP2C19 inh: human CYP2C19 inhibition; P33261; CYP2C19 Supersomes, luciferin-H EGE luminescence, 30 min; inhibition, % at 5 µM; 96,000 tested, 21% active; AID 778;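 active = CYP2C19 inhibition above a set limit at 5 µM in the primary screen, cut at about 50% in these data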;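 also: plate controls were negative control wells for no effect and 2.5 mM tranylcypromine positive control for full effect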
MRP resist rev: compounds reversing MRP-mediated drug resistance | H69AR cells + 2 uM doxorubicin, CellTiter-Glo, 72 h | differential viability (reversal), % at 10 µM | 85,000 tested, 0.04% active | AID 602;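 active = viability drop by adding the cancer drug above about 55%, with treated viability meeting a 40% cutoff, limit read from the data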;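 also: viability without doxorubicin minus viability with 2 µM doxorubicin for each compound; larger differential means the compound sensitizes cells more to doxorubicin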
CYP2C19 act: increases human CYP2C19 enzyme activity; P33261; recombinant CYP2C19, luciferin-H EGE luminescence; hits give high values; 0 = fully inhibited enzyme, 1 = untreated enzyme; activation factor at 5 µM; 96,000 tested, under 10 active;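 active = activation factor of at least 2 at 5 µM in the primary screen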;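 also: 0 = wells with 2.5 mM tranylcypromine and 1 = vehicle-only wells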
Starred values were filed as active, the others as inactive.

For CCOC(=O)CCn1nc(-c2ccccc2)cc1N the results were CYP2C9 act 0.9, MRP-1 activ -2, CYP2C9 inhib 10, CYP2C19 inh 66*, MRP resist rev 4 and CYP2C19 act 0.3.
O=C(NCc1cccnc1)C(=O)NCC1OCCCN1S(=O)(=O)c1ccccc1 (stereo not drawn) was read as MRP-1 activ -2.
Screening CCCNC(=O)N1CCN(S(=O)(=O)c2ccc(C)c(C)c2)CC1 returned MRP resist rev 18.
`CCOC(=O)C1CCCN(C(=O)c2cc(Nc3ccc(OC)cc3)nc3ccccc23)C1` (stereo not drawn) gave CYP2C9 act 0.2, MRP-1 activ -4, CYP2C9 inhib 77*, CYP2C19 inh 20, MRP resist rev 4 and CYP2C19 act 0.8.
O=C(Cn1c(NCCO)nc2ccccc21)c1ccccc1 was read as MRP-1 activ 0 and MRP resist rev 4.
Cc1c(C(=O)NC(C)C)sc2ncn(CC(=O)N3CCC(C)CC3)c(=O)c12 was read as CYP2C9 act 0.4, MRP-1 activ -2, CYP2C9 inhib 63*, CYP2C19 inh 39, MRP resist rev -3 and CYP2C19 act 0.6.
CCSC1=C(C#N)C(c2cccc(Br)c2)CC(=O)N1 (stereo not drawn) was read as CYP2C9 act 0.7, MRP-1 activ 1, CYP2C9 inhib 29, CYP2C19 inh 44, MRP resist rev 1 and CYP2C19 act 0.6.
Screening CCNC(=O)COn1c(SCC(=O)NCC)nc2ccccc2c1=O returned CYP2C9 act 0.8, MRP-1 activ -2, CYP2C9 inhib 16, CYP2C19 inh 24, MRP resist rev 2 and CYP2C19 act 0.8.
`CCCCCCc1nc2ccccc2c(=O)n1NC(=O)c1c(O)c2cccc3c2n(c1=O)CCC3` gave CYP2C9 act 0.6, MRP-1 activ 0, CYP2C9 inhib 40, CYP2C19 inh 1, MRP resist rev -3 and CYP2C19 act 1.
COc1nc(N2CCCCCC2)nc(N2CCCCCC2)n1 was read as CYP2C9 act 0.5, MRP-1 activ -1, CYP2C9 inhib 51*, CYP2C19 inh 46, MRP resist rev 13 and CYP2C19 act 0.5.
For COC(=O)c1cccc(NC(=O)CN2CCN(c3ccc(OC)cc3)CC2)c1 the results were CYP2C9 act 0.1, MRP-1 activ 0, CYP2C9 inhib 86*, CYP2C19 inh 65*, MRP resist rev 5 and CYP2C19 act 0.4.
`CN1[C@@H]2CC[C@H]1CC(OC(=O)C(CO)c1ccccc1)C2` (stereo partly drawn) gave MRP-1 activ -1.
`C=C(C)Cn1c(SCC(=O)N/N=C/c2cccc(O)c2)nc2ccccc2c1=O` gave MRP-1 activ -2.
CCCn1cc(S(=O)(=O)CC(=O)Nc2ccc(OCC)cc2)c2ccccc21 was read as CYP2C9 act 0.7, MRP-1 activ -2, CYP2C9 inhib 30, CYP2C19 inh 24, MRP resist rev -26 and CYP2C19 act 0.8.
Cc1cccc2cc(CN(Cc3ccc(F)cc3)C(=O)N(C)C)c3nnnn3c12 was read as CYP2C9 act 0.6, MRP-1 activ 0, CYP2C9 inhib 39, CYP2C19 inh 30, MRP resist rev -3 and CYP2C19 act 0.7.
For COC(=O)c1ccccc1NC(=S)NC(NC(=O)c1ccccc1[N+](=O)[O-])C(Cl)(Cl)Cl (stereo not drawn) the results were CYP2C9 act 0, MRP-1 activ -2, CYP2C9 inhib 97*, CYP2C19 inh 94* and CYP2C19 act 0.1.
For Cc1ccc(S(=O)(=O)N(CC(=O)NCc2ccco2)Cc2ccc(F)cc2)cc1 the results were CYP2C9 act 0.4, MRP-1 activ -3, CYP2C9 inhib 58*, CYP2C19 inh 34 and CYP2C19 act 0.7.
For Cc1ccc(S(=O)(=O)N(C)CC(=O)Nc2cccc(C)n2)cc1 the results were CYP2C9 act 1.3, MRP-1 activ -2, CYP2C9 inhib -25, CYP2C19 inh 23, MRP resist rev 7 and CYP2C19 act 0.8.
CCOc1cccc(C(=O)Nc2ccc(N3CCN(S(C)(=O)=O)CC3)cc2)c1 was read as CYP2C9 act 0.5, MRP-1 activ -2, CYP2C9 inhib 53*, CYP2C19 inh 34, MRP resist rev 1 and CYP2C19 act 0.7.
For COC(=O)Nc1ccc(S(=O)(=O)N2CCCCC2C(=O)NCc2ccco2)cc1 (stereo not drawn) the results were CYP2C9 act 1, MRP-1 activ -3, CYP2C9 inhib 0, CYP2C19 inh 42 and CYP2C19 act 0.6.

Bioassay records deposited in PubChem by several laboratories.
